Laboratory results from ChEMBL document CHEMBL3988442, “University of Dundee, Small-Polar-MMV Screening Library” (2021).
The campaign covered roughly 48,000 compounds. About 13,000 (27%) showed an effect of 50% or more. The list shows a part of the results.

What follows are compounds tested on Wolbachia pipientis (assay: Anti-Wolbachia Cell-Based Screen). Conditions: 5 µM.
Format: functional
Set-up: scale not given: in the data most compounds retested in dose-response had high values

| Compound | Percent Effect [%] |
| --- | --- |
| CN1CCOC(CNCc2coc(-c3cccs3)n2)C1 (centres undefined) | 12.46 |
| COCC1COCCC12CCN(S(=O)(=O)c1ccccc1C)CC2 (centres undefined) | 121.7 |
| CCn1nc(C)c2c1cnn2CC(=O)NC(C)c1cccc(OC)c1 (centres undefined) | 108.9 |
| COc1ccc(C2CC(=O)Nc3c2cnn3C)cc1 (centres undefined) | 32.7 |
| N#Cc1ccc(NCC(=O)Nc2ccn(Cc3cccnc3)n2)cc1 | 0.1964 |
| CNC(=O)C1CN(C(=O)c2ccncc2)CCN(S(C)(=O)=O)C1 (centres undefined) | 113 |
| COc1ccccc1C(C)CC(=O)N1CCN(S(N)(=O)=O)CC1 (centres undefined) | 6.973 |
| CC(O)CN1CCN(Cc2nnc(C3CC3)o2)CC1 (centres undefined) | 3.93 |
| O=C(c1ccnnc1)N1C[C@@H]2CN(c3ncccn3)C[C@@H]2C1 | 15.26 |
| CCn1cnnc1C1CCN(C(=O)c2ccnc(N(C)C)c2)CC1 | 117.4 |
| CC1CCN(CCCNC(=O)Nc2cc3c(cc2Br)OCCO3)CC1 | -0.7212 |
| CC(C)c1nnc2n1CCN(CCC(=O)Nc1sccc1C#N)C2 | 103.7 |
| COc1c(CNC2CCCN(c3ncccn3)C2)c(C(C)C)nn1C (centres undefined) | 105 |
| O=C(NCCc1ccn(-c2ccc(F)cc2)n1)C1CCCO1 (centres undefined) | -8.284 |
| Cn1cc(C(=O)N2CC[C@@H]3[C@@H]2CCN3c2ccccn2)cn1 | -3.073 |
| COc1ccc(CN2CCc3ncnc(C4CC4)c3CC2)cc1.O=C(O)C(F)(F)F | 110.6 |
| CCn1nc(C)c(NC(=O)c2cc(NC(=O)C3CC3)n(C)n2)c1C | -7.543 |
| CCN1CCn2c(C)cnc2C12CCN(C(=O)N(C)C)CC2.O=C(O)C(F)(F)F.O=C(O)C(F)(F)F | 107 |
| c1ccc(CCN2CCOC(Cn3cccn3)C2)nc1 (centres undefined) | 5.708 |
| Cc1ccc(C(C(=O)NC(C)(C)CN2CCCC2)N(C)C)cc1 (centres undefined) | 96.39 |
| COc1ccc(OC)c(S(=O)(=O)NC(=O)C(C)OC)c1 (centres undefined) | 1.842 |
| Cn1cccc1C(CNC(=O)COc1ccc(Cl)cc1Cl)N1CCCC1 (centres undefined) | -0.05475 |
| NC(=O)c1cc(C2CCCN(C(=O)CCc3ccccn3)C2)n[nH]1 (centres undefined) | 94.78 |
| CN(CC(=O)NS(=O)(=O)c1ccc(F)cc1)Cc1ccccc1 | -17.38 |
| c1cnn(CC2CCCN2Cc2nc(-c3ccoc3)no2)c1 (centres undefined) | -2.106 |

| Compound | Percent Effect [%] |
| --- | --- |
| Cc1ccn(Cc2nc(CC(C)C)no2)c(=O)c1 | -2.116 |
| CN(C)c1cccc(C2CCN(C3COCC3O)CC2)n1 (centres undefined) | 145.5 |
| CN(C)c1ncnc2c1CCN(S(=O)(=O)c1cccc(Cl)c1Cl)C2 | -2.011 |
| CCOCC1(CNCc2cc(O)c3cc(C)ccc3n2)CC1 | 1.355 |
| CC(Cn1cccn1)NC(=O)Nc1ccc(F)cc1 (centres undefined) | 5.847 |
| CCS(=O)(=O)N1CC[C@H]2OCC[C@@]2(c2nnc(C)o2)C1 | 3.137 |
| Cc1nc(N(C)C)ncc1C(=O)NCCc1csc(-c2ccncc2)n1 | 10.36 |
| Cc1nc(CNC2CCc3ncnn3C2)oc1C (centres undefined) | -6.098 |
| Cc1cc(C)n(CC2CCCN2CCC(=O)Nc2cc(C)on2)n1 (centres undefined) | 109.3 |
| CC(CCSc1ccccc1)N1CCCN(C(N)=O)CC1 (centres undefined) | 1.732 |
| COCC(=O)Nc1cnc(N2CCCC2)nc1 | -4.633 |
| O=C(CSCc1ccncc1)N(Cc1ccsc1)C1CC1 | 10.91 |
| O=C(Cc1c[nH]c(=O)[nH]c1=O)N1CCCCC1CCc1ccccc1 (centres undefined) | -18.96 |
| O=C1COC2(COCCN(c3cnccn3)C2)CN1c1cccc(F)c1 (centres undefined) | -3.492 |
| Cc1nccn1-c1cccc(C2CCCN2S(=O)(=O)c2cn(C)cn2)n1 (centres undefined) | -2.327 |
| Cn1cnnc1SCc1cc2c(cc1Cl)OCO2 | 116.9 |
| CC(C)N1CCO[C@H]2CN(C(=O)c3ccoc3)C[C@H]21.O=C(O)C(F)(F)F | -10.4 |
| CC(C)c1nc2cc(NC(=O)Cn3ccc(=O)[nH]c3=O)ccc2o1 | -1.465 |
| CC(C)c1ccc(C(O)Cn2c(=O)c(C#N)cn(C3CC3)c2=O)cc1 (centres undefined) | -1.509 |
| O=C(NC1CC1)C1CNCCN1C(=O)COc1ccc2c(c1)OCO2 (centres undefined) | 8.797 |
| O=S(=O)(Cc1ccccc1)NCC1CCN(c2cnccn2)CC1 | -2.116 |
| CCN(C)S(=O)(=O)NCC(O)c1cc2ccccc2s1 (centres undefined) | -28.91 |
| COc1ccc(Br)cc1CN(C)C(C)c1nc(C)no1 (centres undefined) | 6.293 |
| CCN(Cc1ccccn1)Cc1cc(Cl)ccc1OC | -5.315 |
| Cc1nc2c(c(NCCc3nc(C)c(Cl)s3)n1)CCNCC2 | 2.221 |

| Compound | Percent Effect [%] |
| --- | --- |
| COc1ccccc1CC(=O)N1CCCC(c2nccn2CC(N)=O)C1 (centres undefined) | 0.4607 |
| CC(=O)c1cccc(NC(=O)CN2CCCCC2C)c1 (centres undefined) | -9.973 |
| Clc1cccc(-c2nc(CNC3CCc4ncnn4C3)co2)c1 (centres undefined) | 112.7 |
| CCCC(=O)N1CCCN(C(=O)Nc2ccc(C)s2)CC1 | 4.138 |
| CC(=O)Nc1cccc(CN2CCN(C3=NCC(C)(C)S3)CC2)c1 | 100.4 |
| CO[C@H]1CCN(Cc2cccc(C)n2)[C@@H]2CN(Cc3cccnc3)C[C@H]12.O=C(O)C(F)(F)F.O=C(O)C(F)(F)F.O=C(O)C(F)(F)F.O=C(O)C(F)(F)F | -9.589 |
| O=C(c1ccc(Cn2cc(Br)cn2)cc1)N1CCCC1 | 26.22 |
| Cc1cc(N(C)CCCn2cccn2)nc(-c2cccnc2)n1 | 95.65 |
| Cc1cc(C(=O)NCC(O)CN2CCCC2=O)ccc1F (centres undefined) | -5.14 |
| O=C(CCC1CCN(Cc2ncc[nH]2)CC1)Nc1ccccc1Cl | 0.1939 |
| Cc1cnn(CC2CCCN2c2ncnc3c2CCC3)c1 (centres undefined) | 7.449 |
| CC(C)N1[C@H](CN2CCCC2)C[C@@H]2CN(C(=O)c3ccoc3)CC[C@@H]21.O=C(O)C(F)(F)F.O=C(O)C(F)(F)F | -8.643 |
| CN(Cc1ccco1)C(=O)CN1CCN(C)c2ccccc2C1 | -2.251 |
| CN(CCc1ccccc1)Cc1cc(C(=O)N2CCCC2(C)C)no1 | -2.856 |
| CN(Cc1cnn(C)c1)C(=O)NCc1nnc2n1CCC2 | -11.71 |
| C[C@@H]1CN(Cc2ccc(C(F)(F)F)cc2F)CC[C@]1(C)O | -2.035 |
| Cc1ccc(CNC(=O)N(Cc2ccccc2F)C2CC2)cn1 | -4.204 |
| c1ccc2oc(CCCN3CCCC(Cn4cncn4)C3)nc2c1 (centres undefined) | 99.07 |
| Cc1nc(CNc2ncc(Br)cn2)n[nH]1 | -4.306 |
| Cc1ccnc(C2CCN(C(=O)c3cnn(C)c3)CC2)n1 | 85.52 |
| Cn1nnnc1SCC1COc2ccccc2O1 (centres undefined) | 100.3 |
| c1ccc2c(N3CCOCC3)cnnc2c1 | 28.28 |
| O=C1CC(c2cccs2)c2snc(C(=O)O)c2N1 (centres undefined) | 12.4 |
| COc1ccc(CN2CCC(C(N)=O)CC2)cc1SC(F)(F)F | 0.6878 |
| CN(C)CCN1CCC2(CCN(C(=O)c3ccncc3)CC2)C1=O.O=C(O)C(F)(F)F.O=C(O)C(F)(F)F | 99.78 |

| Compound | Percent Effect [%] |
| --- | --- |
| CC(C)Cc1noc(CN(C)C2CCCC2)n1 | -3.332 |
| CN(Cc1ccccc1)C(=O)[C@@H]1Cc2[nH]cnc2CN1C | 13.33 |
| O=C(c1cc(COc2ccc3c(c2)OCO3)[nH]n1)N1CCCCO1 | 18.38 |
| Cn1cncc1CN1CCC2(CC1)CCN2c1ncccn1 | 0.5048 |
| CC(C)c1nc(N2CC(N3CCCCC3C)C2)c2cnn(C)c2n1 (centres undefined) | 11.15 |
| CCOCC(=O)NCCc1ccc(I)s1 | -15.02 |
| Cc1cnc(NC(=O)c2ccc(-n3ncc(C#N)c3N)cc2)s1 | -16.88 |
| O=C1CC(N(C(=O)c2ccccc2Br)C2CC2)C(=O)N1 (centres undefined) | -20.12 |
| CC(C)CNC(=O)c1ccc(NC(=O)NC(C)c2ccccn2)cc1 (centres undefined) | -15.83 |
| COc1ccc(C(=O)N2CCCC2c2ccco2)cc1OC (centres undefined) | -0.7331 |
| CC(C)N(Cc1cnn(C)c1)CC1CCCN(S(C)(=O)=O)C1 (centres undefined) | 7.104 |
| COCC1c2c(cnn2CC2CC2)CCN1Cc1ccc(OC)cc1 (centres undefined) | -7.562 |
| CCc1nccn1C1CCCN(C(=O)c2cnn3ccc(C)nc23)C1 (centres undefined) | -1.055 |
| Cc1ccc(CN2CCCC3(COCCN(Cc4c[nH]nn4)C3)C2)s1.O=C(O)C(F)(F)F.O=C(O)C(F)(F)F (centres undefined) | -11.68 |
| CSc1ccc(CNC(=O)NCC(O)c2cccc(F)c2)cc1 (centres undefined) | 106.1 |
| Cc1nc(N2CCOCC2)nc(C)c1NC(=O)Cc1ccc(Cl)cc1 | -11.2 |
| O=C(O)C(F)(F)F.c1cnc(N2CCO[C@H]3CN(Cc4cc[nH]n4)C[C@H]32)cn1 | -10.59 |
| CCCNC(=O)CCNC1CSCCc2ccccc21 (centres undefined) | -10.65 |
| Cn1cc(CCCNC(=O)NCC(O)c2ccsc2)cn1 (centres undefined) | -8.721 |
| CCc1nc(NC2CCCN(C(=O)C3CC3)C2)c2cnn(C)c2n1 (centres undefined) | 100.4 |
| NCC(=O)N1CCC(c2cccc(Oc3ccccc3)n2)CC1 | 130.3 |
| Cc1cccc(N2CCN(CCNC(=O)c3ccnn3C)CC2)c1 | 20.06 |
| CC(=O)c1ccc(S(=O)(=O)N2CCOC(Cn3ccnc3)C2)cc1 (centres undefined) | 80.08 |
| Cc1ccc2c(C)c(C(=O)NCc3csc(N)n3)oc2c1 | 24.68 |
